High-throughput results (PubChem BioAssay)
Myc binder: binders of human c-Myc | P01106 | small molecule microarray, His-c-Myc binding, anti-His fluorescence | calls only | 17,000 tested, 1.5% active | AID 624141;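 active = spot fluorescence over background with P-value below 7% in all four replicate spots, showing protein binding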;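 note: score is binary with 100 for all four spots passing and 0 otherwise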
Target sequence (P01106 whole entry, looked up): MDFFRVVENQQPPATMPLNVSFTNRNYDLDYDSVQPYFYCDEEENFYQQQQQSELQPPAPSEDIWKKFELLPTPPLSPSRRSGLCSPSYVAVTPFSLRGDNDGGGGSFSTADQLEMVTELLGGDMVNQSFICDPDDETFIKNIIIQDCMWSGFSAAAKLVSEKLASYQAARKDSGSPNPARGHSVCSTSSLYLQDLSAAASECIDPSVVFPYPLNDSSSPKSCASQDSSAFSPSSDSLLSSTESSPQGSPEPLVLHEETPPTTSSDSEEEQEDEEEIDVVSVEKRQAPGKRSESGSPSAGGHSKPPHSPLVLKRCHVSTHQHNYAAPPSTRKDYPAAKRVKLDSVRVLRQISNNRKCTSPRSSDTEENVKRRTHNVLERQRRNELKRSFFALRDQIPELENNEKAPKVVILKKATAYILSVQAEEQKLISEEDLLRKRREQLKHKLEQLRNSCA
STAT3 binder: STAT3 (human) binding | P40763 | Small molecule microarray, His-STAT3 binding, anti-His fluorescence | calls only | 17,000 tested, 0.2% active | AID 624138;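 active = compounds whose four printed spots each show fluorescence over background unusually high for their array block, chance value under 7%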
mut p53 SMM: mutant p53 (human) binding | small molecule microarray binding, anti-GST fluorescence | calls only | 17,000 tested, 0.4% active | AID 624136;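 active = compounds whose four printed spots each glow above background more than chance allows, each with a p-value under 7%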
NFkB binder: binds human NF-kappa-B p105 on microarray; Small molecule microarray, anti-His fluorescence binding; 17,000 tested, 1.3% active; calls only; AID 624139; P19838;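 active = spot fluorescence over background significantly raised, with a chance value under 7% in all four replicate spots of the compound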;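 note: probe protein is his-tagged human p50 processed subunit at 1 µg/ml; raw spot fluorescence signals with no normalization applied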
The depositor's hits bear a star; i = inactive; x = no result shown; + = active, no number. An excerpt weighted towards active compounds, which were near 2.4% of everything screened.

SMILES	Myc binder	STAT3 binder	mut p53 SMM	NFkB binder
O=C1CC(O)[C@H]2[C@@H]3N1c1ccccc1[C@@]31CCN3C/C(=C/CO)[C@@H]2C[C@H]31 (some centres undefined)	i	i	i	i
Cc1ccc(C)c(OC(=O)CS(=O)c2ccccc2[N+](=O)[O-])c1 (centres undefined)	i	i	i	i
COCCOC(=O)N1C(=O)[C@@]2(c3cc(C#CCC(C(=O)OC)C(=O)OC)ccc31)[C@H](c1ccc(OCCO)cc1)N1[C@H](c3ccccc3)[C@H](c3ccccc3)OC(=O)[C@H]1[C@@H]2C(=O)N1CCN(c2ncccn2)CC1	i	i	i	+
CC(=O)O[C@@H]1[C@@H](O)C[C@@]2(C)C(CC[C@@H](C)C23Cc2c(O)cc4c(c2O3)CN([C@@H](CCC(=O)O)C(=O)O)C4=O)C1(C)C (some centres undefined)	i	i	i	i
COc1cccc(Nc2nc(C3(C)CC4(CC(C)OC4=O)C(=O)O3)cs2)c1 (centres undefined)	i	i	i	i
Cc1cc(C)c(S(=O)(=O)NCC(=O)O)c(C)c1	+	i	i	i
COc1ccc(C(=O)Nc2ccc3nc(SCC(=O)N4CCOCC4)sc3c2)cc1OC	i	i	i	i
C[C@H](CO)N1C[C@H](C)[C@@H](CN(C)Cc2ccc(-c3ccccc3)cc2)Oc2ccc(NC(=O)Nc3cccc4ccccc34)cc2CC1=O	i	i	i	+
Cc1ccc(S(=O)(=O)N[C@H](C(=O)NCCn2cc(CN3C(=O)COC[C@H]3c3ccccc3)nn2)C(C)C)cc1	i	i	+	i
COC(=O)c1c(NC(=O)CC2Nc3cccc4cccc(c34)NC2=O)sc(C)c1C (centres undefined)	+	i	i	i
C[C@H](CO)N1C[C@H](C)[C@@H](CN(C)C(=O)NC2CCCCC2)Oc2c(NC(=O)Nc3ccc(C(F)(F)F)cc3)cccc2C1=O	+	i	i	+
C[C@@H]1CN([C@H](C)CO)C(=O)Cc2cc(NS(=O)(=O)c3ccc(Cl)cc3)ccc2O[C@H]1CN(C)CC1CCCCC1	+	i	i	i
CCOc1ccccc1C(=O)Nc1ccc(S(=O)(=O)Nc2ccccn2)cc1	i	i	i	i
CCc1ccccc1NC(=O)CSc1nnc(-c2ccccc2)n1C	i	i	i	i
COc1ccc(-c2nnc(SCCCN3C(=O)c4cccc5cccc(c45)C3=O)n2C)cc1OC	i	i	i	i
CC(=O)Nc1ccc(NC(=O)CSc2nnc3c4ccccc4n(C)c3n2)cc1	i	i	i	i
C[C@@H]1CN([C@H](C)CO)C(=O)c2cccc(NC(=O)Nc3ccc(C(F)(F)F)cc3)c2O[C@H]1CN(C)C(=O)NC1CCCCC1	+	+	i	+
C[C@H](CO)N1C[C@H](C)[C@H](CN(C)C(=O)NC2CCCCC2)Oc2ncc(C#Cc3ccc(F)cc3)cc2C1=O	i	i	i	i
C[C@@H]1CN([C@H](C)CO)C(=O)Cc2cc(NC(=O)Nc3cccc4ccccc34)ccc2O[C@@H]1CN(C)C(=O)Nc1cccc2ccccc12	+	i	i	+
C[C@H](CO)N1C[C@H](C)[C@H](CN(C)C(=O)Nc2ccccc2)OCCCC[C@H](C)Oc2ccc(NC(=O)CCC(F)(F)F)cc2C1=O	i	i	i	+
Cc1noc(C)c1S(=O)(=O)Nc1ccc2c(c1)C(=O)N([C@H](C)CO)C[C@H](C)[C@@H](CN(C)C(=O)NC(C)C)OCCCC[C@H](C)O2	i	i	i	+
C=CCOC(=O)[C@@H]1[C@H]2C(=O)O[C@H](c3ccccc3)[C@H](c3ccccc3)N2[C@H](c2ccc(OCCOC(=O)[C@@H]3C[C@@H]4C(=O)N[C@@H](Cc5ccccc5)C(=O)N4[C@@H]3c3cccc(OCCO)c3)cc2)[C@@]12C(=O)Nc1ccc(I)cc12	i	i	i	+
CC(C)NC(=O)Nc1ccc2c(c1)C(=O)N([C@H](C)CO)C[C@H](C)[C@@H](CN(C)Cc1ccccc1)OCCCC[C@H](C)O2	i	i	i	+
CC1(C)CC[C@]2(C(=O)O)CC[C@]3(C)C(=CCC4[C@@]5(C)CC[C@H](O[C@@H]6OC[C@H](O)[C@H](O)[C@H]6O)[C@@](C)(CO)C5CC[C@]43C)C2C1 (some centres undefined)	i	i	i	+
